Source: PubChem BioAssay AID646 (Vanderbilt High Throughput Screening Facility, 2007)
Among all 1,900 compounds or so, about 15 (0.8%) were called active. Cut-off read from the data, not from the text of the source: active = luminescence above about 3900; inactive = the rest. These entries were drawn from the full list.

Each compound was assayed against D(1A) dopamine receptor (Homo sapiens) (UniProt P21728) (assay: D1 receptor agonism without dopamine, confirmation, mechanism study for D1 allosteric modulator project, cell-based, HEK293 D1, CRE-luciferase, secondary assay 1 (AID 646)). Conditions: no dopamine, at 10 µM, stronger effect = higher value.
Chain of D(1A) dopamine receptor (Homo sapiens) (P21728 whole entry, looked up): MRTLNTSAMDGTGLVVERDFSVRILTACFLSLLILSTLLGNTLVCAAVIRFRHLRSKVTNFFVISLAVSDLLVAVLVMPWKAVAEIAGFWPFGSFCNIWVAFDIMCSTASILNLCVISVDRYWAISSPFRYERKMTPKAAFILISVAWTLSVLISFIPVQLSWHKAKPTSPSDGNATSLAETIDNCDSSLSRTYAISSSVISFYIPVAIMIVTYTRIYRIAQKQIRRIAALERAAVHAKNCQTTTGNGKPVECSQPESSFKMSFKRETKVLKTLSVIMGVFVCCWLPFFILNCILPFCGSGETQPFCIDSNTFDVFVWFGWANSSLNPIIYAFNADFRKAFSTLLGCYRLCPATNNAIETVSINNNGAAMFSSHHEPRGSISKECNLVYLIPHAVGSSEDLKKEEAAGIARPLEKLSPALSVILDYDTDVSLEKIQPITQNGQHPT

luminescence, inactive:
CCOc1cc(-c2noc(CCC(=O)N3CCOCC3)n2)ccc1OC 1180
COC(=O)[C@H](C(C)C)n1c(C)c(C(C)=O)c(C(C)=O)c1C 1540
N#Cc1nc(Cc2ccccc2)oc1NCCc1ccccc1 1730
Cc1cc(C)c2c(n1)nn1c(-n3ccnc3)cc(C)nc21 1660
CC1CCN(c2oc(-c3ccccc3F)nc2C#N)CC1 1620
Cc1ccc(C2CC(c3cccc(Br)c3)n3nc(N)nc3N2)cc1 (stereo not drawn) 1420
COc1cc(NC(=O)N2CCOCC2)cc(OC)c1 1580
COc1ccc(NC(=O)C2CCCN(S(=O)(=O)c3cccc4cccnc34)C2)cc1OC (stereo not drawn) 1590
CCCc1nc(-c2ccccc2O)n(-c2ccccc2)n1 1710
COc1ccc(-c2nn3c(-c4ccccc4)nnc3s2)cc1OC 1800
O=C(NCc1ccco1)c1cnn2c(C(F)(F)F)cc(-c3ccco3)nc12 1560
Cc1nn(-c2ccccc2)c2c1C(=O)NC(=O)C(C)(C)C2 1740
COc1ccc(-c2nnc(SCC(=O)NC3CCCCC3)o2)cc1OC 1800
c1coc(-c2nc3nc4ccccc4n3nc2-c2ccco2)c1 1610
CC1(C)Cc2ccccc2-c2nc(CN3CCOCC3)[nH]c(=O)c21 1890
CCCCSc1nc2c(c(=O)n1CC)SC(C)C2 (stereo not drawn) 1490
CCOC(=O)c1c(NC(=O)CSc2nnc(Cc3csc(N)n3)n2C)sc(C)c1C 1680
C#CCNc1nc(C(C)C)nc2c1nnn2Cc1ccccc1F 1600
C/C(=C\C(=O)c1ccccc1)Nc1cccc(O)c1 1340
O=S(=O)(c1cccs1)N1CCc2ccccc2C1 1530
COc1ccc(CCNC(=O)CCn2c(=O)oc3ccccc32)cc1OC 1540
COc1ccc(CCN(C)C(=O)C2CCCN(Cc3ccc(OC)c(OC)c3)C2)cc1OC (stereo not drawn) 1520
O=C(C1CCC1)N1CCc2cc(S(=O)(=O)NCc3cccnc3)ccc21 1680
CCOC(=O)c1c(NC(=O)CSc2nnc(CN3CCOCC3)n2C)sc2c1CCCC2 1870
CCSc1ncnc2c(C#N)c3n(c12)CCCCC3 1840
N#Cc1nc(N)nc(N(c2ccccc2)c2ccccc2)n1 1620
COc1ncnc2c1N=C1CC(C)(C)CC(N)=C1S2 1620
N#CCCN1CCN(S(=O)(=O)c2ccc(S(=O)(=O)NC3CCCCC3)cc2)CC1 1130
